# Reference: PubChem BioAssay (EPA / NIEHS)
# Records with an inconclusive call do not appear. The source made the active and inactive calls. Rule for the calls, unless noted: active = hit-call score of the fitted dose curve at least 0.9, where 1 is the maximum; inconclusive = response in the unintended direction; inactive = score below 0.9.
# Key:
# [1] = STM_H9_OrnithineISnorm_perc: Stemina devTOX quickPredict H9 human embryonic stem cell (hESC)-based Assay for Ornithine (ORN) Metabolite Biomarker, Normalized (AID 2283712; active = hit-call score of the fitted dose curve at least 0.9, where 1 is the maximum; inactive = score below 0.9;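 note: ornithine released into spent medium during last day measured by mass spectrometry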)
# Method in brief: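 Ornithine secreted by H9 hESCs after 72h compound treatment (daily media/compound renewal) was quantified in final-day media by UPLC-HRMS. Values are isotope-standard-normalized, expressed relative to 0.1% DMSO, fitted in positive direction.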
# [2] = STM_H9_OrnCyssISnorm_ratio: Stemina devTOX quickPredict H9 human embryonic stem cell (hESC)-based Assay for Ornithine (ORN):Cystine (CYSS) Ratio (AID 2283714)
# Method in brief: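 Ratio of internal-standard-normalized ornithine to cystine, measured by UPLC-HRMS in spent media from the last 24 h. H9 cells kept pluripotent, dosed 72 h with daily media and compound renewal; DMSO 0.1% serves as baseline.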
# [3] = Tanguay_ZF_120hpf_ActivityScore_legacy: (Legacy) Oregon State University Tanguay Lab 120 Hour Post-fertilization zebrafish Assay Score for Activity (AID 2283742);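 for AC50: dechorionated Tropical 5D wild-type zebrafish embryos held singly per well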
# Method in brief: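 Binary scoring of mortality and morphology by brightfield at 24 and 120 hpf, summarised into one activity score from 18 components relative to DMSO. Wild-type Tropical 5D zebrafish, chorion removed at 4 hpf, static exposure 6–120 hpf, 28 °C.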
# [4] = ArunA_Migration_hNC: ArunA Biomedical's Oris Neural Crest (hNC) Cell Migration Assay (AID 2283755)
# Method in brief: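 Calcein-AM fluorescence (ex494 nm/em 517 nm) in the stopper-defined detection zone quantifies migration of hNC cells after 72 h chemical exposure; 60,000 cells/well plated on Matrigel with LIF and bFGF, 16 h pre-incubation. DMSO baseline.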
# [5] = ArunA_NOG_NucleusCount: ArunA Biomedical's Neurite Outgrowth (NOG) Assay for Nucleus Count (AID 2283756)
# Method in brief: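 Viable neuron count, from Hoechst nuclei passing size and intensity gates, imaged at 20x on differentiated H9-derived human neurons. Exposure lasted 48 h from seeding; activity was scored relative to DMSO.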
# [6] = ArunA_NOG_NeuriteLength: ArunA Biomedical's Neurite Outgrowth (NOG) Assay for Neurite Length (AID 2283757)
# Method in brief: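 Total neurite length per neuron, from traced βIII-tubulin-labelled processes longer than 10 um on viable Hoechst-gated cells, was scored as decrease from DMSO. Cells were hESC (H9)-derived neurons given 48 h chemical exposure immediately after seeding.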
# [7] = ArunA_NOG_NeuritesPerNeuron: ArunA Biomedical's Neurite Outgrowth (NOG) Assay for Neurites Per Neuron (AID 2283758)
# Method in brief: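 Differentiated human H9-derived neurons exposed to chemicals for 48 h from seeding, then stained with Hoechst and βIII-tubulin/DyLight 488. Automated imaging counted neurites (processes >10 um) per valid neuron; loss of signal versus DMSO scored.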
# [8] = ArunA_NOG_BranchPointsPerNeurite: ArunA Biomedical's Neurite Outgrowth (NOG) Assay for Branch Points Per Neurite (AID 2283759)
# Method in brief: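 Automated image analysis traced neurites (processes >10 um) from valid cell bodies after Hoechst and βIII-tubulin staining. hNN cells from H9 embryonic stem cells, 48 h exposure. Fitted bidirectionally against DMSO.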
# [9] = ACEA_AR_agonist_AUC_viability: ACEA Biosciences xCELLigence Real-Time Cell Analysis on Androgen Receptor Agonism for Viability (AID 2283775);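 for AC50: viability read 80 hours after compound addition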
# Method in brief: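 22Rv1 cells; impedance growth kinetics; 8-pt 1:4 dilutions from 100 uM top final, ≤0.5% DMSO; n = 2; 80 h read; AUC viability, loss-of-signal vs DMSO.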
# [10] = ACEA_AR_antagonist_AUC_viability: ACEA Biosciences xCELLigence Real-Time Cell Analysis on Androgen Receptor Antagonism for Viability (AID 2283776);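 note: 22Rv1 human prostate cancer cells growing on impedance electrode plates; area under impedance growth curve at 80 h after dosing as viability; hits lower the growth signal relative to DMSO meaning cytotoxicity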
# Method in brief: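 Impedance read-out (RT-CES): area under growth curve at 80 h post-dose, loss of signal scored vs DMSO baseline. 22Rv1 cells; 8-pt 1:4 series, top 100 uM final, ≤0.5% DMSO; biological duplicate.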
# [11] = CEETOX_H295R_MTT_cell_viability: Viability Assessment in the CeeTox HT-H295R MTT Assay (AID 2283718; active = hit-call score of the fitted dose curve at least 0.9, where 1 is the maximum; inactive = score below 0.9;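 for AC50: curve fitted both ways so AC50 may mark viability loss or gain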)
# Method in brief: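 MTT reduction (0.5 mg/ml, 4 h at 37 C; absorbance at 570 and 650 nm) gave viability as background-corrected percent change versus controls. H295R cells had 48 h forskolin (10 uM) prestimulation, then 48 h chemical exposure at 0.1% DMSO.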
# [12] = biological target: Luciferin 4-monooxygenase (Photinus pyralis) (UniProt P08659); test: CCTE_Simmons_QuantiLum_inhib_2: CCTE's Firefly Luciferase Inhibition Assay, Simmons Lab (AID 2283767);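 for AC50: potency for inhibitors that lower luciferase luminescence relative to DMSO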
# Luciferin 4-monooxygenase (Photinus pyralis), sequence (P08659 whole entry, looked up): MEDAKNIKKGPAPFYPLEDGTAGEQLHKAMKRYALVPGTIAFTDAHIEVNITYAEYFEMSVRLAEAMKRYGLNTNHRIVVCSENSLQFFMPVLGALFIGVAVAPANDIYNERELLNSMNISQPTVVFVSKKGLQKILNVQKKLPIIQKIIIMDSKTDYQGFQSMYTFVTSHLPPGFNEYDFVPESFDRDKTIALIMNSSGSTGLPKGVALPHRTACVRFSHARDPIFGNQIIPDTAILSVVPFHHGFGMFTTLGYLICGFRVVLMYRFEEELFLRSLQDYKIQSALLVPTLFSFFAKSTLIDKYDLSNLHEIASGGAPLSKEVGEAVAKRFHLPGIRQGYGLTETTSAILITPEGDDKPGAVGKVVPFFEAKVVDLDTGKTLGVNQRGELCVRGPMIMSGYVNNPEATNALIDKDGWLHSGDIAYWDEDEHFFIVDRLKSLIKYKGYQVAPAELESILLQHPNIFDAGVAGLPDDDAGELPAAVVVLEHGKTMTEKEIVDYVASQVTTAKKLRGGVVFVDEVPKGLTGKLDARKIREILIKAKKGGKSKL
# Method in brief: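 First, 5 ng purified luciferase in phosphate buffer with BSA is dispensed per well. Next, test chemicals (5 nM to 87.5 uM final, 0.5% DMSO) are added and incubated 30 min at 37C in darkness. Finally, luciferin reagent is injected and luminescence read kinetically.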
# [13] = test system: zebrafish Estrogen Receptor (ESR2B), gene 317733; test: ATG_zfER2b_XSP1: Attagene TRANS-FACTORIAL Multi-Species (XSP1) HepG2 Assay for zebrafish Estrogen Receptor (ESR2B) (AID 2283773)
# Method in brief: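 Medium contained 3 nM 6-alpha-fluorotestosterone. Reporter mRNA induction by exogenous zebrafish ER2b-Gal4 chimera was read 24 h post-dose in transiently transfected HepG2 cells, using RT-PCR, fluorescent labelling, HpaI digestion and capillary electrophoresis.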
# [14] = test system: frog Estrogen Receptor (ESR2), gene 100174814; test: ATG_frER2_XSP1: Attagene TRANS-FACTORIAL Multi-Species (XSP1) HepG2 Assay for frog Estrogen Receptor (ESR2) (AID 2283774)
# Method in brief: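 Reporter mRNA from a multiplexed TRANS system, measured by RT-PCR with fluorescent labelling and capillary electrophoresis, 24 hours after chemical exposure. Human HepG2 liver cells carried exogenous frog ER-Gal4 chimera; medium included 3 nM 6-alpha-fluorotestosterone; increases versus DMSO analysed.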
structure (smiles),measurement,setting,value
NC(=O)NN=Cc1ccc([N+](=O)[O-])o1,outcome,[1],inactive
same,AC50,[2],2.42 µM (active)
same,outcome,[3],inactive
OCCNCCO,outcome,[1],inactive
same,AC50,[2],14 µM (active)
same,outcome,[3],inactive
same,outcome,[4],inactive
same,AC50,[5],21.3 µM (active)
same,AC50,[6],24.8 µM (active)
same,AC50,[7],20.2 µM (active)
same,AC50,[8],15.4 µM (active)
same,outcome,[9],inactive
same,outcome,[10],inactive
CCCCOC(=O)c1ccccc1,outcome,[3],inactive
C=CCc1cc(S(=O)(=O)c2ccc(O)c(CC=C)c2)ccc1O,outcome,[11],inactive
same,outcome,[3],inactive
same,outcome,[12],inactive
same,AC50,[13],1.68 µM (active)
same,AC50,[14],1.53 µM (active)
same,AC50,[9],24.3 µM (active)
same,AC50,[10],24.5 µM (active)
O=S1(=O)CCCO1,outcome,[1],inactive
same,AC50,[2],78.2 µM (active)
same,outcome,[3],inactive
same,outcome,[12],inactive
same,outcome,[9],inactive
same,outcome,[10],inactive
CCCCN1C(=O)[C@@H]([C@H](O)C2CCCCC2)NC(=O)C12CCN(Cc1ccc(Oc3ccc(C(=O)O)cc3)cc1)CC2,outcome,[1],inactive
same,AC50,[2],2.14 µM (active)
same,outcome,[3],inactive
OCc1c[nH]c2ccccc12,outcome,[11],inactive
Cc1nc(-c2ccccn2)ncc1C(=O)Nn1cc(C)c2cc(F)ccc21,outcome,[1],inactive
same,outcome,[2],inactive
same,AC50,[11],75.8 µM (active)
same,outcome,[3],inactive
C[C@]12C=CC(=O)C=C1CC[C@H]1[C@@H]3C[C@@H](O)[C@](O)(C(=O)CO)[C@@]3(C)C[C@H](O)[C@@]12F,outcome,[1],inactive
same,outcome,[11],inactive
same,AC50,[3],0.00064 µM (active)
CCn1nc(C)c2c1C(=O)NCC(c1ccc(O)cc1)=N2,outcome,[11],inactive
same,outcome,[3],inactive
same,AC50,[12],15.8 µM (active)
same,AC50,[9],25.8 µM (active)
same,AC50,[10],15.1 µM (active)
CCCCCCCCCCCCCCO,outcome,[11],inactive
same,outcome,[3],inactive
same,AC50,[9],50 µM (active)
same,AC50,[10],50 µM (active)
